# Screening results (PubChem BioAssay)
# Hits are enriched below; roughly 3.5% of the tested compounds scored in any of these assays.
# Pf apPOL block – Pf-apPOL DNA polymerase inhibition. inhibition, % at 10 µM. Recombinant Pf-apPOL, molecular beacon fluorescence, 1.5 h. 0.25% of 210,000 active
# mHTT CaM bind – inhibitors of human mutant huntingtin-calmodulin interaction. AlphaScreen His-mHTT/GST-CaM binding, luminescence. P42858. AID 1671202. inhibition, % at 15 µM. 3.6% of 190,000 active
# Target sequence (P42858 whole entry, looked up, change not shown): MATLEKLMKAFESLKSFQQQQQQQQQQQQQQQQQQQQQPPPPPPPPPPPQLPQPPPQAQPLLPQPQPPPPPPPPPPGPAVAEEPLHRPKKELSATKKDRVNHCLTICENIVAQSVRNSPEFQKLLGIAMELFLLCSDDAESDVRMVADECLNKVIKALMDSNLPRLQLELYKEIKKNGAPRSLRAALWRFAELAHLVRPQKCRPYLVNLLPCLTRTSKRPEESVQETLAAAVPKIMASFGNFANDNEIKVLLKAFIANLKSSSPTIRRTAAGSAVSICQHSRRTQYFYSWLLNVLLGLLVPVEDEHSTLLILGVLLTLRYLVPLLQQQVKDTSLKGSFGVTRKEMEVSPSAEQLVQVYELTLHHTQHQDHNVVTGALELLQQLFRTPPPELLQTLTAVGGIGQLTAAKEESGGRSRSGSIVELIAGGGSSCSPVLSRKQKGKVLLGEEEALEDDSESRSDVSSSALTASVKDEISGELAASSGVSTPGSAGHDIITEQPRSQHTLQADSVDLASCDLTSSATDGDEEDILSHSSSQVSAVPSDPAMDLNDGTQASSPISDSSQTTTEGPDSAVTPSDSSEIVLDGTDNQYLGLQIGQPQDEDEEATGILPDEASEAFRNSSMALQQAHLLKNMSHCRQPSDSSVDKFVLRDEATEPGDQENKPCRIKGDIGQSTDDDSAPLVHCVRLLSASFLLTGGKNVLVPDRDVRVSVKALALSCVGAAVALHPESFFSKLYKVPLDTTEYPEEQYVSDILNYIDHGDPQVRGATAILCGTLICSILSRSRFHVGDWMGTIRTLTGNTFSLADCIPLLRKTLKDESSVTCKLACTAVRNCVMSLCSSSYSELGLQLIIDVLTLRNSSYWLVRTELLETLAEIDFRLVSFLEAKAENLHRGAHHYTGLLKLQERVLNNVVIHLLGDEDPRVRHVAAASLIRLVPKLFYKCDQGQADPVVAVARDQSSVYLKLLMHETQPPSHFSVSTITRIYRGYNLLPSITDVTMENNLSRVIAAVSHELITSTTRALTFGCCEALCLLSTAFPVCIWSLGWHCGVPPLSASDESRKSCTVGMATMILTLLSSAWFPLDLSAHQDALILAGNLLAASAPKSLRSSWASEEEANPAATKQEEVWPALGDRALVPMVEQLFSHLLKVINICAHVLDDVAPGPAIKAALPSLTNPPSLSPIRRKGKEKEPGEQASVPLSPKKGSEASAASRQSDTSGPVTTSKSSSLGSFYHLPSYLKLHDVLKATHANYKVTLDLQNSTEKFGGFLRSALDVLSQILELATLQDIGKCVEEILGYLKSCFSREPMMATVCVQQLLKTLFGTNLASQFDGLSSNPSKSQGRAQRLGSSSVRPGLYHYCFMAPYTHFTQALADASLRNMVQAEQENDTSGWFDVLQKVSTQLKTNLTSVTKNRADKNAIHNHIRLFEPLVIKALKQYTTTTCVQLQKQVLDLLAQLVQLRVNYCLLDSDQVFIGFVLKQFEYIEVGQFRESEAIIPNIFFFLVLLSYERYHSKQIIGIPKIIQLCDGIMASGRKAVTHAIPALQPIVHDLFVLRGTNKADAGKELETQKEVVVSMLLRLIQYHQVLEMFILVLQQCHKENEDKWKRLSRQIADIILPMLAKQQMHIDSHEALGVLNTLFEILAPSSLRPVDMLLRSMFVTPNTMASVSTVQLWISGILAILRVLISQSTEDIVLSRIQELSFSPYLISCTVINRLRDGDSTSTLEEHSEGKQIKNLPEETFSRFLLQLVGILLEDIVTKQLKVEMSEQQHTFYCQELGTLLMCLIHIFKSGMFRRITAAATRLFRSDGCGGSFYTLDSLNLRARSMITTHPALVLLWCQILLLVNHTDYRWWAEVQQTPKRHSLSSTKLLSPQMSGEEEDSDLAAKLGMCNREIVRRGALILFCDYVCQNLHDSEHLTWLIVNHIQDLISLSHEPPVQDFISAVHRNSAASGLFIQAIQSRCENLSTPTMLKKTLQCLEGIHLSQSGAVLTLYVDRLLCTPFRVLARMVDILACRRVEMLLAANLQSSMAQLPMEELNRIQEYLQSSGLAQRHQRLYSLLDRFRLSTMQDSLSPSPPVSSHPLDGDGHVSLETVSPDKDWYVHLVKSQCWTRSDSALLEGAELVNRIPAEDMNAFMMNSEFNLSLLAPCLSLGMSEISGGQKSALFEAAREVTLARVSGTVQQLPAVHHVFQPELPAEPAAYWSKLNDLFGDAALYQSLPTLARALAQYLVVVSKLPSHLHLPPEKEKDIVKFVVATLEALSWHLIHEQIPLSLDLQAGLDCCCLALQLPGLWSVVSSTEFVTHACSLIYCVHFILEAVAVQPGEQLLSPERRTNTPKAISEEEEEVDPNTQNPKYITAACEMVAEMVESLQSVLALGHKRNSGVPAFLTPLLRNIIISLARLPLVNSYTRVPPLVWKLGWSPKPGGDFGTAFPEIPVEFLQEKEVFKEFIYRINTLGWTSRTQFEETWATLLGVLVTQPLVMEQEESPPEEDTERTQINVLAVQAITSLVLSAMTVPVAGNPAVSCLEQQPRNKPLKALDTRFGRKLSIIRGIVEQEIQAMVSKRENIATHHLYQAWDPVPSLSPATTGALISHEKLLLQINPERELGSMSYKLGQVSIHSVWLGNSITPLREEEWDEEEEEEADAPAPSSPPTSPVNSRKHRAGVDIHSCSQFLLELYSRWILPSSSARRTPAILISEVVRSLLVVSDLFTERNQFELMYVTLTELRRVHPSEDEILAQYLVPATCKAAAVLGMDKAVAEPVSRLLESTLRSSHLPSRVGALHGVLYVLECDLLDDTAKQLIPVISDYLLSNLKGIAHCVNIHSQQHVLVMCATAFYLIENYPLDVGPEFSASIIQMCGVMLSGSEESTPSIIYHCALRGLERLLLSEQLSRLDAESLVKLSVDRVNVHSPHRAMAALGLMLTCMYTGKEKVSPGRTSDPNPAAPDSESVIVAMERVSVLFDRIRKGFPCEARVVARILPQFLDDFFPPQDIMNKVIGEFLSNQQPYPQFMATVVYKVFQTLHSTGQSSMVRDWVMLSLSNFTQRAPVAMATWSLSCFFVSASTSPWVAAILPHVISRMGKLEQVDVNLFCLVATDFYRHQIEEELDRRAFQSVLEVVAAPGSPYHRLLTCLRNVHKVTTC
# Hits are given with their value; – = inactive; · = no result given; ! = a repeat was not active. Cut-off read from the data, not from the text of the source: active = inhibition above about 50%; inactive = the rest.
SMILES,Pf apPOL block,mHTT CaM bind
O=C(c1cc2ccccc2oc1=O)N1CCSC1c1ccc([N+](=O)[O-])cc1 (stereo not drawn),–,–
Cc1ccc(CSc2nc3[nH]ncc3c(=O)n2-c2ccc(C)cc2)cc1,81,–
Oc1ccccc1C(Nc1ccccn1)c1ccc2cccnc2c1O (stereo not drawn),–,100
CC(NC(=O)C(=O)NCC1CCCO1)c1ccccc1 (stereo not drawn),–,–
CC(C)CCC(=O)N1CCC(c2nc3ccncc3n2C)C1 (stereo not drawn),–,–
CC(=O)N1CCc2cc(Br)cc(S(=O)(=O)CC(=O)Nc3cc(C)ccc3C)c21,–,–
COc1ccc(C2CC(c3cc(Cl)ccc3O)=NN2)cc1OC (stereo not drawn),–,74
O=[N+]([O-])c1cc([N+](=O)[O-])c2cccnc2c1Nc1ccc(N2CCOCC2)cc1,–,56
COc1ccccc1-c1cc(C(=O)N2CCC(c3nnc(-c4ccc(F)cc4)o3)CC2)[nH]n1,–,–
Cc1cc(C)c(NC(=O)c2ccc(C(=O)c3ccccc3)cc2)c(C)c1,–,–
Cc1ccc(CN2CCC3(CC2)N=C(c2ccccc2)C(=O)N3)cc1,–,53.5
CCOC(=O)c1nn(-c2ccc(C)cc2)c(=O)cc1OCC(=O)NCc1ccco1,–,–
O=c1c(-c2ccccc2)c1-c1ccccc1,–,·
COc1cc(C2=N/C(=C\C=C\c3ccccc3)C(=O)O2)cc(OC)c1OC,–,61.0
COc1cccc(C2C(C(=O)Nc3ccccc3)=C(C)Nc3nc(-c4ccccc4)nn32)c1OC (stereo not drawn),–,70
O=C(CCN1CCN(C2c3ccccc3-c3ccccc32)CC1)Nc1cccc(C(F)(F)F)c1,–,69
Cc1nn2c3ccccc3n(CC(=O)c3ccc(Br)cc3)c2nc1=O,–,–
Cc1ccc(C2=Nc3cccnc3N(CC(=O)Nc3ccc(F)cc3)C(=O)C2)cc1,–,–
c1ccc2c3c([nH]c2c1)CN(Cc1ccc2c(c1)OCO2)CC3,–,–
CCN1CCN(CC(=O)N2N=C(c3ccc(C)c(C)c3)CC2c2cccn2C)CC1 (stereo not drawn),–,99
COc1ccc(Br)c(OC)c1C(=O)O,–,·
CCOc1ccc(-c2nc(C(=O)N3CCOCC3)cs2)cc1,–,–
O=C(CN1C(=O)C(c2ccc(Cl)cc2)=NC12CCCCC2)Nc1cccc(F)c1,–,76
CN(C)c1ccc(CN2CCN(c3ccc([N+](=O)[O-])cc3)CC2)cc1,–,–
O=c1cc(-c2ccc(O)cc2)oc2cc(O)cc(O)c12,–,·
SMILES,Pf apPOL block,mHTT CaM bind
COc1cc(OC)c(NC(=O)C2CCCN(c3nccc4sccc34)C2)cc1Cl (stereo not drawn),–,–
COc1cc(/C=C2\C(=O)NN(c3ccc(Cl)c(Cl)c3)C2=O)ccc1O,–,–
COc1ccccc1-c1nc(C2CCN(C(=O)c3ccccc3)CC2)no1,–,–
O=C(NCc1cccc2ccccc12)NCC1(O)CCOCC1,–,–
COc1cccc2cc(C(=O)Nc3ccc(C)cc3C)c(=O)oc12,–,–
CCN1CCN(C(=O)C2(c3ccc(NS(=O)(=O)CC)cc3)CCCCC2)CC1,–,–
O=c1[nH]c(CNC2CC2)nc2scc(-c3ccccc3)c12,–,–
CC(=O)Nc1ccc(N=Cc2nc(-c3ccc([N+](=O)[O-])cc3)oc2O)cc1,–,–
COc1ccc(C2Oc3c(Br)cc(Br)cc3C=C2[N+](=O)[O-])cc1OC (stereo not drawn),–,69
CNc1ccc(Cl)c2c1C(=O)c1ccccc1C2=O,–,77
Cc1ccc(NCc2ccc([N+](=O)[O-])cc2)cc1C,–,60
CCOC(=O)N1CCC2(CC1)N=C(c1ccccc1O)CC(c1cc(Cl)ccc1O)N2 (stereo not drawn),–,–
CCCSc1nnc2c(n1)[nH]c1c(C)cccc12,–,–
O=C1C(Nc2ccc(O)cc2)=CC(=NS(=O)(=O)c2ccc(Cl)cc2)c2ccccc21,–,98
O=C(c1cccnc1)N1CCN(c2ccc([N+](=O)[O-])cc2)CC1,–,–
O=C1CC(c2cccc([N+](=O)[O-])c2)CC2=C1C(c1ccc(Cl)cc1)Nc1ccccc1N2 (stereo not drawn),–,58
N#COc1ccc(Nc2ccc(OC#N)cc2)cc1,–,95
NC(=O)c1ccc(-c2ccc(N3C(c4ccsc4)=Cc4ccc(F)cc4C3CC(=O)c3ccco3)cc2)cc1 (stereo not drawn),–,58
Cc1ccccc1NC(=O)C1CC(Cl)=CCC1C(=O)O (stereo not drawn),64,–
CCC(=O)N(C)CC(=O)N1N=C(c2ccccc2Cl)CC1c1ccccc1Cl (stereo not drawn),–,60
COc1ccc(CNC(=O)C2(C)Cc3ccccc3C(=O)N2c2ccc(F)cc2)cc1 (stereo not drawn),–,–
CCC(C)c1ccccc1OCCCCN1CCN(C)CC1 (stereo not drawn),–,–
O=C(CN1C(=O)S/C(=C\c2ccc(Br)cc2)C1=O)Nc1ccc(O)cc1,–,52
COCCn1c(C2CCCCC2)nc2oc3cc(OC)ccc3c(=O)c2c1=O,–,–
O=C(Nc1cccc(F)c1)C1CCCN(C(=O)c2ccccc2F)C1 (stereo not drawn),–,–
SMILES,Pf apPOL block,mHTT CaM bind
O=C1NC(=O)/C(=C/c2ccccc2OCc2ccc([N+](=O)[O-])cc2)S1,–,–
CCCCN(C)S(=O)(=O)c1ccc(F)c(C(=O)Nc2cccc(F)c2)c1,–,–
O=c1[nH][nH]c(=O)c2c(N=Cc3cc(Cl)cc(Cl)c3O)cccc12,–,–
Cn1c(N2CCC(C(=O)NCc3cccs3)CC2)cc(=O)n(C)c1=O,–,–
Cc1nc(C(F)(F)F)ccc1C(=O)N1C=CC(C(F)(F)F)=NCC1,–,·
COc1cc(C=Nc2c(-c3ccc(O)c(OC)c3)nc3ccccn23)ccc1O,–,60.0
Cc1ccc(-c2cc(=O)n(CC(=O)Nc3ccc(C)c(C)c3)[nH]2)cc1,–,–
O=C1C(=O)N(Cc2ccc(Br)cc2)c2ccc([N+](=O)[O-])cc21,–,–
Cc1ccc(C(=O)Nc2c3c(nn2-c2cccc(C)c2C)CSC3)cc1[N+](=O)[O-],–,–
COc1cc(OC)c(C2CC(=O)Nc3n[nH]c(C)c32)cc1OC (stereo not drawn),–,–
Cc1cccc(C(=O)N2CCC3(C2)C(=O)Nc2ccccc23)c1 (stereo not drawn),–,–
Cc1nc(N)sc1-c1csc(Nc2ccc([N+](=O)[O-])cc2)n1,–,99
COc1ccc(C2C3=C(Nc4ncnn42)c2ccccc2OC3c2ccc(SC)cc2)cc1 (stereo not drawn),–,–
COc1cc(C2Oc3ccc(Cl)cc3C3CC(c4ccco4)=NN32)cc(OC)c1OC (stereo not drawn),–,63
C=CSc1sc(Cl)c(N2CCC3(CC2)OCCO3)c1[N+](=O)[O-],–,67
Cc1nc(Nc2ccc(F)cn2)sc1C(=O)N1CCN(c2ccccc2)CC1,–,68
CC(C)c1noc(COC2CCN(C(=O)Cc3ccsc3)CC2)n1,–,–
O=[N+]([O-])c1ccccc1CNc1ccc(F)c(Cl)c1,–,–
COc1cc(OC)c(-n2cc(-c3ccc4c(c3)OCO4)[nH]c2=O)cc1Cl,–,–
CN(C)CCNC(=O)COc1ccc(C23CC4CC(CC(C4)C2)C3)cc1,–,95
CCN1CCN(C(=O)C2CC(c3ccccc3F)=NO2)CC1 (stereo not drawn),–,–
